Out of some 52,000 compounds screened, about 4,300 (8.3%) were called active. No stated cut-off is given here; in the data, active means survival mostly below about 52% (no sharp cut-off); inactive means mostly above about 56%. The full list was thinned out, with actives kept by preference.

We go through 99 compounds from PubChem BioAssay AID463173 (ICCB-Longwood Screening Facility, Harvard Medical School, 2010).

The test system of this test is DeltatarO mutant. As to the kind of experiment: growth inhibition of S. aureus wild type versus tarO mutant, primary screen, teichoic acid synthesis inhibitors, RN4220, OD600 (AID 463173). Particulars: OD600, 18 h, hits give low values, screened at 18.75 µg/mL (by protocol).
Regarding `COc1ccc(-c2nc(S(=O)(=O)c3ccc(Cl)cc3)c(NCc3ccccc3)o2)cc1`, the survival was 136% (inactive).

Consider `CCOC(=O)C1CCN(c2nc3ccccc3nc2Cl)CC1`, for which the survival is -24% (active).

For `CCc1cccc(NC(=O)C2CCCN2S(=O)(=O)c2ccc3nc(-c4ccccc4)[nH]c3c2)c1` (centres undefined), the survival is 35% (active).

`CCCCN(CC)C(=O)Cn1c(=O)n(-c2ccc(OCC)cc2)c(=O)c2c3c(sc21)CCC3`: the survival is 78% (inactive).

`CCN(Cc1ccccc1)C(=O)Cn1c(=O)n(-c2ccc(Cl)cc2)c(=O)c2c(C)c(C)sc21`: the survival was 76% (inactive).

Take `COc1ccc(-c2cc(C(F)(F)F)nc(NCc3ccccc3)n2)cc1`: the survival is -4% (active).

For the compound `COc1cc(Cl)c(C)cc1NC(=O)CCn1cnc2onc(-c3ccc(F)cc3)c2c1=O`, the survival was 77% (inactive).

With `COc1ccc(C2CC3(CC(C)(C)NC(=O)N3)Oc3cc(O)ccc32)cc1` (centres undefined), the survival was 102% (inactive).

For the compound `Cc1ccccc1S(=O)Cc1ccc(C(=O)N2CCN(c3cccc(C)c3C)CC2)o1` (centres undefined), the survival is 61% (inactive).

For `CCN(CCCNC(=O)c1c(C)oc2ncn(CC(C)C)c(=O)c12)Cc1ccccc1`, the survival is 83% (inactive).

Turning to `O=C(Cc1ccc(-c2ccccc2)cc1)NCCS(=O)(=O)N1CCN(c2ccccc2)CC1`, the survival was 122% (inactive).

Consider `COc1ccc2sc(N3C(=O)C4CC=C(C)CC4C3=O)nc2c1` (centres undefined), for which the survival was 103% (inactive).

On to `CCCCn1c(=O)c2oc3ccccc3c2n(Cc2ccccc2C)c1=O`, for which the survival was 55% (inactive).

`Cc1ccc(S(=O)(=O)Nc2ccc(-c3ccc(N4CCCCCC4)nn3)cc2)c(C)c1`: the survival is 70% (inactive).

Take `COC(=O)c1c(NC(=O)C2c3ccccc3Oc3ccccc32)sc2c1CCC(C)C2` (centres undefined): the survival was 56% (inactive).

Regarding `COc1ccc(-n2ccnc(NCCc3ccccc3)c2=O)cc1OC`, the survival is 102% (inactive).

`CCCCSc1nnc2c(n1)OC(c1ccc(Br)s1)Nc1ccccc1-2` (centres undefined): the survival was 10% (active).

Regarding `CCOC(=O)c1c(NC(=O)Cc2coc3cc(C)ccc23)sc2c1CCCC2`, the survival was 95% (inactive).

Turning to `COc1ccc(OC)c(CNC(=O)c2ccc(NC(=O)c3nsc4ccccc34)cc2)c1`, the survival is 80% (inactive).

Regarding `O=c1c2c(nc3n1CCCS3)-c1ccccc1CC21CCCC1`, the survival is 73% (inactive).

Turning to `CCc1ccc(-c2cn3c(n2)sc2cc(C(=O)NCCCc4ccccc4)ccc23)cc1`, the survival is 70% (inactive).

`CCCN(C(=O)Cc1nc(-c2ccc(OC)cc2)no1)c1ccccc1C`: the survival was 85% (inactive).

Consider `CCCCCCOc1ccc(/C=C/C(=O)Nc2sc3c(c2C(=O)OC)CCC3)cc1OC`, for which the survival was 69% (inactive).

For the compound `C=Cc1ccc(Cn2c(=O)cc(C)c3c(C)nn(C)c32)cc1`, the survival is 8% (active).

Regarding `Cc1ccc(OCC(=O)Nc2nc(-c3ccc(Br)cc3)ns2)cc1`, the survival was 72% (inactive).

Take `COc1ccccc1NC(=O)CSc1oc(-c2ccccc2)nc1S(=O)(=O)c1ccccc1`: the survival is 145% (inactive).

Regarding `CSc1nnc(-c2ccncc2)n1C`, the survival was 97% (inactive).

`CC1CN(C(=O)CCC(=O)NCc2ccc(F)cc2)c2cc(Cl)ccc2O1` (centres undefined): the survival is 80% (inactive).

`Cc1cc(Br)cc2c1N(Cc1ccccc1OC(C)C)C(=O)C2=O`: the survival was 22% (active).

With `Cc1cc(C)c2oc(C(=O)Nc3c(C(=O)c4ccccc4)oc4ccccc34)cc(=O)c2c1`, the survival is 55% (inactive).

In the case of `O=C(c1ccc2c(c1)OCCO2)C1CCCCC1`, the survival was 83% (inactive).

As for `O=C(Nc1ccc2c(c1)N(C1CCCC1)C(=O)c1ccccc1S2)c1ccccc1`, the survival is 60% (inactive).

As for `COc1ccc2c(c1)c1c(c(=O)n(Cc3ccccc3)c(=O)n1CC(=O)NCc1ccccc1Cl)n2C`, the survival was 72% (inactive).

As to `Cc1ccc(NC(=O)COc2ccc3oc4c(c3c2)CCCC4)c(C)c1`, the survival is 88% (inactive).

Regarding `COc1cccc(-c2nc(S(=O)(=O)c3ccc(C)cc3)c(N3CCCCCC3)o2)c1`, the survival was 55% (inactive).

For `COc1ccc(NC(=O)c2c(C)oc3ccc(O)c(CN4CCN(Cc5ccccc5)CC4)c23)cc1`, the survival is 56% (inactive).

Take `Cn1c(=O)nc2n(-c3ccc(Cl)c(Cl)c3)c3cc(Cl)ccc3cc-2c1=O`: the survival was 87% (inactive).

Turning to `O=C(CCn1cnc2ccccc2c1=O)NCc1ccccc1Cl`, the survival is 77% (inactive).

Consider `O=C(Cn1ccn(-c2ccc(F)c(F)c2)c(=O)c1=O)Nc1ccccc1F`, for which the survival is 65% (inactive).

Regarding `COc1ccc(S(=O)(=O)NCCS(=O)(=O)N2CCN(c3ccccc3)CC2)cc1C`, the survival was 102% (inactive).

With `CC1Cc2ccccc2N1S(=O)(=O)c1nnc(NC(=O)c2ccccc2Br)s1` (centres undefined), the survival was 23% (active).

Take `COc1ccccc1C(=O)Nc1nnc(S(=O)(=O)N2CCCCCC2)s1`: the survival was 56% (active).

As to `CCOc1ccc(-c2cc(C(=O)NCc3ccc(OCC)c(OC)c3)[nH]n2)cc1`, the survival is 85% (inactive).

In the case of `COc1ccccc1CNC(=O)CCn1c(=O)c2ccccc2n(CC(=O)Nc2ccc(C)cc2C)c1=O`, the survival is 86% (inactive).

As for `CC(C)(C)C(=O)NC1CC(=O)N(c2ccc3c(c2)OCCO3)C1` (centres undefined), the survival was 125% (inactive).

Consider `COc1ccc(CCNC(=O)c2cc3n(n2)C(C(F)(F)F)CC(C2CC2)N3)cc1OC` (centres undefined), for which the survival is 99% (inactive).

Turning to `COc1cc(C2c3c(-c4cc(C)ccc4O)n[nH]c3C(=O)N2CCCO)ccc1OCCC(C)C` (centres undefined), the survival was 58% (inactive).

Regarding `CCOC(=O)c1ccc(Nc2nc3ccccc3n3c(C)nnc23)cc1`, the survival is 67% (inactive).

Regarding `Cc1ccc(NC(=O)CSc2ncc(S(=O)(=O)c3ccc(C(C)C)cc3)c(=O)[nH]2)cc1C`, the survival is 87% (inactive).

With `CCc1ccc2oc(-c3ccc(N)cc3)nc2c1`, the survival is 34% (active).

As to `COc1ccccc1NC(=O)c1sc2nc(-c3cc4cc(Cl)ccc4oc3=O)[nH]c(=O)c2c1C`, the survival is 45% (active).

Take `CCOc1ccc(CCNC(=O)c2ccc3c(c2)sc2nc(-c4ccc(F)cc4)cn23)cc1OCC`: the survival was 42% (active).

Regarding `CCC(C(=O)OC(C)C)n1cnc2sc3c(c2c1=O)CCC(C)C3` (centres undefined), the survival was 93% (inactive).

With `Cc1cccc(OC(=O)c2snnc2C)c1`, the survival was 88% (inactive).

`O=C(NC1CCCC1)c1ccc(CSc2nc3cccnc3n2Cc2ccccc2)cc1`: the survival is 95% (inactive).

Regarding `Cc1ccc(CNC(=O)CSc2c3c(nc4cc(Cl)ccc24)CCCC3)cc1`, the survival is 80% (inactive).

In the case of `Brc1cccc(-c2nnn3c2nc(N2CCCCC2)c2ccccc23)c1`, the survival was 62% (inactive).

Take `Cc1ccc(OCC(O)Cn2c(=N)n(CCN3CCCCC3)c3ccccc32)cc1` (centres undefined): the survival was 36% (active).

Turning to `O=C(O)c1ccc(N=NSCCO)cc1`, the survival is 79% (inactive).

Take `Cc1ccc(S(=O)(=O)c2nnn3c2nc(NCc2ccc4c(c2)OCO4)c2sccc23)cc1`: the survival was 113% (inactive).

For the compound `COc1cccc(NC(=O)C2CCCN2S(=O)(=O)c2ccc3c(c2)n(C)c(=O)c(=O)n3C)c1` (centres undefined), the survival was 87% (inactive).

Regarding `CCOc1cccc2sc(N(Cc3cccnc3)C(=O)c3ccco3)nc12`, the survival was 77% (inactive).

Regarding `Cc1ccc(NC(=O)Cn2cc3c(n2)CCCC3)cc1Cl`, the survival is 87% (inactive).

Turning to `CC(C)C(=O)c1cn(CC(=O)NCc2cccs2)c2ccccc12`, the survival was 88% (inactive).

Regarding `COc1cc(-c2noc(-c3ccc(NCc4ccccc4)c([N+](=O)[O-])c3)n2)cc(OC)c1OC`, the survival is 79% (inactive).

On to `COc1ccc(NC(=O)Cn2cnc3sc(C)c(S(=O)(=O)N4CCN(c5ccccc5OC)CC4)c3c2=O)cc1OC`, for which the survival was 67% (inactive).

Consider `Cc1ccc(C(=O)COC(=O)c2cc(-c3ccccc3)nc3ccccc23)cc1C`, for which the survival is 125% (inactive).

With `Cc1ccc(Cc2nc3ccccc3nc2SCC(=O)N2CCN(c3ccccc3F)CC2)cc1`, the survival was 49% (inactive).

For the compound `CNc1nc2c(c(=O)[nH]c(=O)n2C)n1Cc1cccc2ccccc12`, the survival is 85% (inactive).

Regarding `O=C(Cn1c(CC(=O)N2CCCC2)nc2ccccc21)NCc1ccccc1`, the survival is 64% (active).

`CCOc1ccccc1NS(=O)(=O)c1ccc(N2CCCCS2(=O)=O)cc1`: the survival is 97% (inactive).

As for `COc1ccccc1C(=O)Nc1ccc(OCc2cc(=O)n3cccc(C)c3n2)cc1`, the survival was 94% (inactive).

Consider `COc1ccc(Oc2nc3c(c(=O)n(C)c(=O)n3C)n2Cc2ccccc2Cl)cc1`, for which the survival is 54% (inactive).

`COc1cc(NC(=O)Cc2noc3ccccc23)cc(OC)c1OC`: the survival was 57% (inactive).

With `CCCCN(C)c1nc2c(S(=O)(=O)c3ccc(CC)cc3)nnn2c2ccc(Cl)cc12`, the survival was 76% (inactive).

Consider `O=C(CN(Cc1ccccc1)C(=O)Cn1nnc(-c2ccc(F)cc2)n1)NC1CCCC1`, for which the survival is 70% (inactive).

On to `Cc1ccccc1Nc1c(-c2cccs2)nc2cccc(C)n12`, for which the survival was 63% (inactive).

In the case of `CCCCN(Cc1ccccc1)S(=O)(=O)c1cc(Br)cc2c1N(C(=O)C1CC1)CC2`, the survival is 57% (inactive).

In the case of `COc1ccc(NC(=O)CS(=O)CC(=O)NC2CCCc3ccccc32)cc1` (centres undefined), the survival was 60% (inactive).

For the compound `COc1ccc(C(=O)NCc2ccc3c(c2)CCN3C(=O)c2cccc(C)c2)cc1OC`, the survival was 119% (inactive).

As for `CCCC(=O)Nc1nc2ccc(S(C)(=O)=O)cc2s1`, the survival is 93% (inactive).

For `Cc1ccc(C)c(C(=O)COC(=O)CCCC(=O)Nc2cc(C(F)(F)F)ccc2Cl)c1`, the survival was 25% (active).

With `O=C(Nc1ccc(F)cc1)c1ccc(Cn2nc(N3CCN(c4ccccc4)CC3)ccc2=O)o1`, the survival was 82% (inactive).

With `CCCCN(CC)C(=O)CCCn1c(=O)c2cccn2c2ccccc21`, the survival is 49% (active).

For `Cc1sc(NC(=O)COc2ccc(C(C)(C)C)cc2)c(C(=O)OC(C)C)c1C`, the survival is 10% (active).

For the compound `Cc1ccc(-c2nnn(CC(=O)NC(C)C)n2)cc1`, the survival was 83% (inactive).

As for `CC1=C(C(=O)Nc2ccc(F)cc2)C(c2ccc(N(C)C)cc2)NC(=O)N1` (centres undefined), the survival is 140% (inactive).

With `CC(=O)N1CCc2cc(Br)cc(S(=O)(=O)N3CCC(C(=O)Nc4cccc(C)c4C)CC3)c21`, the survival is 75% (active).

Turning to `C=Cc1ccc(Cn2c(C(=O)OC)cc3sc(C)cc32)cc1`, the survival was 27% (active).

For `CSc1ncc(Cl)c(C(=O)N(Cc2ccc(N(C)C)cc2)Cc2ccco2)n1`, the survival is 80% (inactive).

As to `Cc1ccc(NC(=O)Cn2c(CCC(=O)O)ccc2-c2cccs2)cc1`, the survival is 56% (inactive).

For the compound `CC(C)C(=O)Nc1nnc(SCc2cc(=O)n3ccccc3n2)s1`, the survival was 86% (inactive).

For the compound `O=C(NCCc1nc2ccccc2n1Cc1ccccc1F)c1ccc(F)cc1`, the survival is 81% (inactive).

`CCCc1c(O)nc(SCC(=O)N2CCCCC2)[nH]c1=O`: the survival was 69% (inactive).

With `COc1cc(OC)cc(C(=O)Nc2cc(-c3nc4cccnc4s3)ccc2C)c1`, the survival was 43% (active).

`COc1ccccc1CNC(=O)Cn1c(=O)oc2cc(S(=O)(=O)N3CCC(C)CC3)ccc21`: the survival is 143% (inactive).

For the compound `Cc1ccc(-n2cc(C(=O)Oc3cccc(C)c3)c3ccccc3c2=O)cc1`, the survival is 69% (inactive).

In the case of `COc1cc(OC)c(NC(=O)CN(C)S(=O)(=O)c2ccc3c(c2)CCCC(=O)N3)cc1Cl`, the survival is 6% (active).

For `CC(C)S(=O)(=O)c1oc(-c2ccc(F)cc2)nc1S(=O)(=O)c1ccc(F)cc1`, the survival was 22% (active).
